Results on 15 compounds are retold here after PubChem BioAssay (NCATS).

Results filed as inconclusive are left out. Activity calls are given as the source filed them. The call rests on the fitted dose curve; in most records, active means well fitted cell-killing curve with a large enough effect; inconclusive means small, poorly fitted or top-dose-only effect, or effect the other way; inactive means no such curve, though single readings can be large or run the other way.
Potency means the concentration at half of the fitted maximal effect.

The experiment can be described thus: Quantitative High-Throughput drug screen in 47 multiple myeloma cell lines against the NCATS MIPE library collection: JJN3_DSMZ cell viability assay (AID 1918966; further: nearly all actives have a fitted effect of over 50% in size). Particulars: JJN3 myeloma cells viability, CellTiter-Glo ATP, 48 h; series mostly up to 45.8 µM. The gist of the method: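 Inhibition of cell viability is measured here. Each line was plated at 500 cells per well, treated with MIPE 4.0 drugs, kept 48 hours at 37C, then assayed for ATP content by CellTiter-Glo luminescence.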
With `COc1ccc(CC2=NN3C([C@@H](CCc4ccccc4)[C@@H](C)O)=NC(C)C3C(=O)N2)cc1OC` (stereo not given in full), the Potency entry is “inactive”.

With `Cc1ccc(NC(=O)c2cccc(C(C)(C)C#N)c2)cc1Nc1ccc2ncn(C)c(=O)c2c1`, the Potency was 18.7 µM (active).

Turning to `CC(C)(C)OC(=O)CN(Cc1ccc(Cl)cc1)Cc1ccc([N+](=O)[O-])s1`, the Potency was 10.5 µM (active).

Consider `CCOc1ccc(Cc2cc([C@@H]3O[C@H](CO)[C@@H](O)[C@H](O)[C@@H]3O)ccc2Cl)cc1`, for which the Potency entry was “inactive”.

Turning to `Cc1c(CN2CCN(C(=O)C(C)C)CC2)sc2c(N3CCOCC3)nc(-c3cnc(N)nc3)nc12`, the Potency is 0.209 µM (active).

Regarding `COc1ccc(COc2cc3oc(=O)c4cc(C(C)O)ccc4c3cc2OC)cc1` (stereo not given), the Potency is 26.4 µM (active).

As to `CS(=O)(=O)c1cccc(CNc2nc(Nc3ccc4c(c3)CCC(=O)N4)ncc2C(F)(F)F)c1`, the Potency is 16.6 µM (active).

On to `CC(C)(N)C(=O)N[C@H](COCc1ccccc1)C(=O)N1CCC2(CC1)CN(S(C)(=O)=O)c1ccccc12`, for which the Potency was 3.72 µM (active).

As to `N[C@@H]1CONC1=O`, the Potency entry was “inactive”.

Take `Cc1c(C)c2c(c(C)c1O)CCC(C)(COc1ccc(CC3SC(=O)NC3=O)cc1)O2` (stereo not given): the Potency entry is “inactive”.

As to `N#CC[C@H](C1CCCC1)n1cc(-c2ncnc3[nH]ccc23)cn1`, the Potency is 5.26 µM (active).

On to `COc1ccccc1-c1cccc(-c2c(O)c3cc(C#N)c(Cl)cc3[nH]c2=O)c1`, for which the Potency entry was “inactive”.

In the case of `O=C(Nc1nc2ccccc2n1CCN1CCOCC1)c1cccc([N+](=O)[O-])c1`, the Potency is 20.9 µM (active).

Take `Nc1nc2ccc(OC(F)(F)F)cc2s1`: the Potency is 16.6 µM (active).

Take `COc1cccc2cc(-c3nc(C4CCC(C(=O)O)CC4)n4ncnc(N)c34)[nH]c12` (stereo not given): the Potency is 1.05 µM (active).
